T1: UNK ZnF1-6 (called full-length) (human, UniProt Q9C0B0 30-357)
T1 sequence: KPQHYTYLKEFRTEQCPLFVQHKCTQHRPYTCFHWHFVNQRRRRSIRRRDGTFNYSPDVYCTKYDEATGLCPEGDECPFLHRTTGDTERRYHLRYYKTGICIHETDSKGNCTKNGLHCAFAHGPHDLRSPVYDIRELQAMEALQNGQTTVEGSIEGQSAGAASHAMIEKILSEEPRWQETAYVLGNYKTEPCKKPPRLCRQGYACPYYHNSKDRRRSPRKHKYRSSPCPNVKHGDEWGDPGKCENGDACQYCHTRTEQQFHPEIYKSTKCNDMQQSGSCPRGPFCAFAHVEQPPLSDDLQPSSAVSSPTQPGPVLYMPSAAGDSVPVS

B1: chr14:53043751:53043854:-|3pUTR|ENSG00000100523|unk|FALSE|unique (ssRNA)
RNA: GGGAGUUCUACAGUCCGACGAUCACUUAGAUUAAAUCUUGCUUUAUUUUUACUUUAAAAUUAGUCUUGCUAAGGCCUUAUGUUAGUUCAUACUUUCUUUUCAACAGUAAUCUUGUUUAUAAUCCAGUGUUUCUGUGUUUUAGGCAACAGAGGAUUGAGCAUCA
B2: chr10:62095068:62095169:+|3pUTR|ENSG00000150347|msi1|FALSE|unique (ssRNA)
RNA: GGGAGUUCUACAGUCCGACGAUCCCAUUUGCUUCAAUUAAUUAUUUACCUUCCUGUGGAAUAAUAUAUAUAUAUAUAUUUAAUAGAACCAUAGAUAGACUAGUAGAAUUUAGAUUAUAAAUGUGUGAGUGCAGAUUAUCCUGCCAACAGAGGAUUGAGCAUCA
B3: chr9:72354534:72354635:-|3pUTR|ENSG00000107372|msi1|FALSE|unique (ssRNA)
RNA: GGGAGUUCUACAGUCCGACGAUCGUCCUAGUUUUUACUUUUAUUCUUAAAGCAUUCAGUUUUGCUUUCAAUUUUAUGUACCUUAGUUCUGAGUUAGACCUGCAGAUGUGUACAGAUAGUUCAUAUUUAUGUAUUGCACAUAAUCAACAGAGGAUUGAGCAUCA
B4: chr6:133987709:133987810:+|3pUTR|ENSG00000028839|unk|FALSE|unique (ssRNA)
RNA: GGGAGUUCUACAGUCCGACGAUCAAUAACAAAUAGGAAUUUUUUUUCUUGCAGAUUAGAAAUAAAAACGUGUAUAUAAACUCUAGGGAACCAGACUAGAAGUUUAUAGAUAAAGGAUAAUGUUUUAUGUUGCUAAUUUAAUAUCAACAGAGGAUUGAGCAUCA
B5: chr9:123379744:123379845:-|3pUTR|ENSG00000119522|msi1|total|mutant (ssRNA)
RNA: GGGAGUUCUACAGUCCGACGAUCGUGUUUCAGCACCGAUUCCAGUUUCGCACCCUGGGCAGACCCCCAGGCCCCAUCCGGGACCGGGCAGAGGAGGUGCUGGCGGCCCCAGGGAAGGAGGGUGUGUACCCCAAGGCCCCCUGGCAACAGAGGAUUGAGCAUCA
B6: chr3:98797553:98797658:-|3pUTR|ENSG00000057019|msi1|total|mutant (ssRNA)
RNA: GGGAGUUCUACAGUCCGACGAUCAUUUCAUUCAUUGAAGAAUCAAUACAUAUUUUGUUUCAAAAUGUUUGAAACAAAAGACACCGAUGGCCGACUUUUAUUAAAACAUAUAUGGAUGUGGAAAGCACAUAUAUUAAUGCAGUCCAACAGAGGAUUGAGCAUCA
B7: chr15:52550718:52550819:-|3pUTR|ENSG00000128989|msi1|FALSE|unique (ssRNA)
RNA: GGGAGUUCUACAGUCCGACGAUCUUUAUAUAAACUUUUUAAAUGUAGAAACUUUUUACUUCCACACUCAGUUUUGGAGACCCUAGAAUAAAAGGCUUCAAUACUCUGCAUUCCAUGCCCUCUGCCACCUGCUUUUUUUUCCCCCAACAGAGGAUUGAGCAUCA
B8: chrX:100674576:100674677:+|3pUTR|ENSG00000102359|msi1|FALSE|bound_elsewhere (ssRNA)
RNA: GGGAGUUCUACAGUCCGACGAUCUUGCAAUCCACACCAAAUCAAUCUUUGAAAACAUUCCUCCAUUCGGUUCAUACAUACAGUAGAAACCACUGUGGCUGCCCUUAAUCCAGUGUGCUUAUAGGAAAUCAGUUAGCAGCUGACCAACAGAGGAUUGAGCAUCA
B9: chr7:7607225:7607326:+|3pUTR|ENSG00000164654|msi1|total|mutant (ssRNA)
RNA: GGGAGUUCUACAGUCCGACGAUCUUUGAGUGAUUUUGAUAUGCUUCACAGAGACAAAUGCUGCCAAAAUAAACAUCGAAGUACCGACAUGAGUUCUGUUCAGCAGGUUGAAAAGUCUGAUUCCGAAAAACUUUCUAAGUUUUGCAACAGAGGAUUGAGCAUCA
B10: chr3:129431351:129431457:-|3pUTR|ENSG00000129071|unk|FALSE|unique (ssRNA)
RNA: GGGAGUUCUACAGUCCGACGAUCACUUCAAAAAAGCUUAAUUAAGUACAACCAACCACCUUUCCAGCCAUAGAGAUUUUAAUUAGCCCAACUAGAAGCCUAGUGUGUGUGCUUUCUUAAUGUGUGUGCCAAUGGUGGAUCUUUCAACAGAGGAUUGAGCAUCA
B11: chr5:154817497:154817598:+|3pUTR|ENSG00000155506|msi1_unk|FALSE|overlapping (ssRNA)
RNA: GGGAGUUCUACAGUCCGACGAUCUUAUUGAGAGUAUCUGCUUUCCAGGCUGAAGUGAUUCAUUCAUUAUUCUAGUCCUGCUUUAGUCCUUUGUAAUUUGUGGUAAUUAUGCUUUUCUUUUUAAUACAAAAAAAUGUAUAAAAACAACAGAGGAUUGAGCAUCA
B12: chr14:44928120:44928223:-|3pUTR|ENSG00000179454|unk|total|mutant (ssRNA)
RNA: GGGAGUUCUACAGUCCGACGAUCCCGUACAGCAGGCCUCCCAGUGCUGAUGUAAAUAUUUGAGCAGUGUUCCGUACCAUUCUCCGUGCAUAUUAAUUUUUUUAUAUAUCCUUAUAAUUUCCGUUUUUUAAGAUCUUUGCUUUUCAACAGAGGAUUGAGCAUCA
B13: chr14:44928120:44928223:-|3pUTR|ENSG00000179454|unk|FALSE|unique (ssRNA)
RNA: B12 RNA with C24U, C25A, C71U, C72A, C83U, C84A, C120U, C121A
B14: chr12:54238554:54238587:-|3pUTR|ENSG00000094916|msi1_unk|FALSE|overlapping (ssRNA)
RNA: GGGAGUUCUACAGUCCGACGAUCGGGAGCACCCAUUUUAAACCUGGAGAGAACCAUGAUGUUUUCUUCUUCAAAUAACAAUCUAGUUUUUUUUCCCCCAGUACUAAAAUUGUAUUGUCUUUCAGACAAUAUAAUUUUUAUUUACAACAGAGGAUUGAGCAUCA
B15: chr10:73916565:73916770:+|3pUTR|ENSG00000122861|msi1|total|mutant (ssRNA)
RNA: GGGAGUUCUACAGUCCGACGAUCCUGGUUGUCAUUUUUGCAGCCGAGUCAUCUCCAUCAGCUGUAAGAAGAGACUGGGAAGACCGGCUCUGCACAGAUGGAUUUGCCUGUGCCACCCACCAGGGCGAACGACAACCGCUUUACCAACAGAGGAUUGAGCAUCA
B16: chr10:72012227:72012328:+|3pUTR|ENSG00000122863|msi1|total|mutant (ssRNA)
RNA: GGGAGUUCUACAGUCCGACGAUCCAAUGGAAGGAGCUUCAGCAGGAGGUCCUUCCCAGAAGGUUGAUUCUUGGCCUGGGUGGCCGAGGAGAUAUCCUGACCCUAAAGUCUUCCAGCCCCGGGUCAUCCUCUCCUAUACCCGGGCAACAGAGGAUUGAGCAUCA
B17: chr1:18907414:18907603:-|3pUTR|ENSG00000169991|msi1|total|mutant (ssRNA)
RNA: GGGAGUUCUACAGUCCGACGAUCCCUUGAUUUCCCUGAUAACUUGAUGUUCUUCCCUCCCUCGCCAGCCAACAACCGAGGCUCCGAGAUCUGUAAUUUCUCUGUGAGAAAGUCUGAAGGGGCCAGGCCUGGUCUCUGCUCCCUCAACAGAGGAUUGAGCAUCA
B18: chr1:42176760:42176861:-|3pUTR|ENSG00000198815|msi1|total|mutant (ssRNA)
RNA: GGGAGUUCUACAGUCCGACGAUCGUCGCUCAGAUGUCCUUUGAAGUGGGAGGGAAUCAAUCCGGGGAUAAUUUCAAAUGGAACCGAGUAUUUUGAUAUUGUUCAUUCAGAGGGUGAUGUGUACAUAUCUAUAUUGUAUAUAUGCAACAGAGGAUUGAGCAUCA

Residue numbers refer to the chain shown, from its start. The full ranking holds about 5,800 sequences; the median of “enrichment r” is about 0.68, and the highest 2% start at about 11. The entries come from a sample that favours the highest values as a whole.

The target in the assay is T1, UNK ZnF1-6 (called full-length). The assay is described as follows: nsRBNS (natural sequence RNA bind-n-seq); RBNS binding buffer (assumed for nsRBNS): 25 mM Tris pH 7.5, 150 mM KCl, 3 mM MgCl2, 0.01% Triton X-100, 500 ug/ml BSA, 20 U/ml SUPERase-In, 4 C; UNK is unkempt and MSI1 is Musashi-1; names of the RNAs are library labels; protein concentration not given here; high values mean tight binding.
B1 had a binding signal of 15 enrichment R. The result for B2 reads 15.6 enrichment R. The same measure for B3: 37.4 enrichment R.

Molecule B4 yielded a binding signal of 2.44 enrichment R. With B5, the binding signal was 0.59 enrichment R. The result for B6 reads 0.53 enrichment R. The result for B7 reads 3.77 enrichment R; that for B8, 0.532 enrichment R. The result for B9 reads 0.348 enrichment R; that for B10, 5.99 enrichment R; that for B11, 1.93 enrichment R. Consider B12, for which the binding signal came to 7.31 enrichment R. The result for B13 reads 213 enrichment R.

In turn, B14 displayed a binding signal of 9 enrichment R. B15 came in with a binding signal of 0.561 enrichment R. The same measure for B16: 0.492 enrichment R; for B17: 0.733 enrichment R. On to B18, for which the binding signal is 1.09 enrichment R.

The values above are taken from PMC12136788.
